# A number with no mark means an inactive call. Results filed as inconclusive are left out. Activity calls are given as the source filed them. Unless noted, calls come from the whole dose curve; as a rule, active = well fitted curve in the direction sought with a large enough effect; inconclusive = small, poorly fitted or top-dose-only effect, or another doubt; inactive = no such curve, though single readings can be large; an effect the other way counts as inactive or inconclusive.
# Key:
# [1] = AP1 Signaling Pathway (AID 357; active = well fitted curve in either direction with a large enough effect, not every such curve was filed as active;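 note: ME-180 reporter cells stimulated with EGF at its EC50 level; % is set by controls: 0 for no effect and ±100 for the full control effect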); conditions: ME-180 AP-1-bla reporter, EGF-induced, beta-lactamase ratio, 5 h; at 7.69 µM (top of the series) unless noted
# In short: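 AP-1-bla ME-180 cells, Opti-MEM + 0.5% dialyzed FBS, plated overnight 37 °C. Cpd titration + EC50 EGF, 5 h 37 °C. CCF4 2.5 h RT; ex 405, em 460/530 ratio → %activity, AC50.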
# [2] = NFAT Signaling Pathway (AID 444; active = well fitted curve in either direction with a large enough effect, not every such curve was filed as active;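 note: carbachol stimulus at about its EC50 of 1 µM final; % is set by controls: 0 for no effect and ±100 for the full control effect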); conditions: Jurkat NFAT-bla M1, carbachol, beta-lactamase ratio, 5 h; at 7.69 µM (top of the series) unless noted
# In short: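 Jurkat cells carrying an NFAT-driven β-lactamase reporter and co-transfected muscarinic M1 receptor were treated with compound plus carbachol (1 uM final, an EC50 level) for 5 h at 37 °C. CCF4 loading followed for 1 h at RT; 460/530 nm ratio gave %activity.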
# [3] = Stat Signaling Pathway (AID 446; active = well fitted curve in either direction with a large enough effect, not every such curve was filed as active;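 note: ME-180 cervical cancer cells given 40 pM IL-6 alongside compound; SIE-controlled beta-lactamase reporter measured as 460/530 nm FRET emission ratio; % is set by controls: 0 for no effect and ±100 for the full control effect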)
# In short: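 Compound effects on IL-6-induced STAT reporter activity were measured in ME-180 cells. After overnight culture, cells were co-treated with 40 pM IL-6 for 5 hrs before beta-lactamase substrate loading at room temperature.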
# [4] = biological target: Glucocorticoid receptor (Homo sapiens) (UniProt P04150); experiment: GR-GFP Redistribution (AID 450;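 active = compounds whose dose series gives a full or clear partial fitted curve of increased nuclear translocation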; note: potency is the fitted concentration of half-maximal effect); conditions: U2OS GR-GFP nuclear translocation, laser cytometry, 2 h
# [5] = biological target: Glucocorticoid receptor (Homo sapiens) (UniProt P04150); experiment: GR-EFC Redistribution (AID 451; calls by dose curve; note: potency is the fitted concentration of half-maximal effect); conditions: CHO-K1 GR-EFC translocation, beta-gal luminescence, 2 h
# In short: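 CHO-K1 cells stably expressing nuclear-localized β-gal enzyme acceptor and GR fused C-terminally to the enzyme donor fragment; ligand-driven nuclear translocation restores β-gal by complementation. Compounds titrated up to 46 uM final, 2 h at 37 °C; luminescence read.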
# [6] = biological target: Mitogen-activated protein kinase 10 (Mus musculus) (UniProt Q61831); experiment: JNK3 AlphaScreen Assay (AID 530; active = well fitted curve in either direction with a large enough effect, not every such curve was filed as active;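 note: kinase came from lysate of stimulated human HepG2 cells; signal reports phosphorylation of biotinylated GST-cJun 1-79 at Ser73 with 10 µM ATP; % is set by controls: 0 for no effect and ±100 for the full control effect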)
# In short: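 Biotinylated GST-cJun(1-79) served as substrate for JNK3 in HepG2 lysates stimulated with IL-1beta and TNF-alpha. ATP was 10 uM final, pH 7.6. Ser73 phosphorylation was quantified by AlphaScreen (680 nm excitation).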
# [7] = biological target: Dual specificity protein kinase CLK4 (Homo sapiens) (UniProt Q9HAZ1); experiment: qHTS Assay for Inhibitors of CDC-like Kinase 4 (Kinase-Glo Assay) (AID 1770); note: nearly all actives have a fitted effect of over 65% in size; note: potency is the fitted concentration of half-maximal effect
# In short: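 Inhibition was judged from remaining ATP, measured by Ultra-Glo luciferase bioluminescence after Clk4 (25 nM) had acted on RS peptide at 1 uM ATP for 4.5 hours, room temperature.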
# [8] = biological target: Dual specificity protein kinase CLK4 (Homo sapiens) (UniProt Q9HAZ1); experiment: qHTS Assay for Inhibitors of CDC-like Kinase 4 (ADP-Glo Assay) (AID 1771); note: nearly all actives have a fitted effect of over 70% in size; note: potency is the fitted concentration of half-maximal effect
# In short: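 In this ADP-Glo format, 1 uM ATP and 100 uM RS peptide served as substrates for 25 nM Clk4 in Mg2+/EGTA/DTT/Triton buffer; reactions ran 1 hr at room temperature before luminescent ADP quantification.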
# [9] = biological target: Dual specificity protein kinase CLK4 (Homo sapiens) (UniProt Q9HAZ1); experiment: qHTS Assay for Inhibitors of CDC-like Kinase 4 (ADP-FP Assay) (AID 1795); note: nearly all actives have a fitted effect of over 60% in size; note: potency is the fitted concentration of half-maximal effect
# In short: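 Inhibition of ADP formation by 6.25 nM Clk4 is measured using 1 uM ATP and 100 uM RS repeat peptide over one hour. Produced ADP displaces a fluorescent tracer from antibody, lowering polarization.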
# [10] = biological target: Ubiquitin carboxyl-terminal hydrolase 1 (Homo sapiens) (UniProt O94782); experiment: Inhibitors of USP1/UAF1: Pilot qHTS (AID 504865);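 note: rhodamine fluorescence freed from ubiquitin-rhodamine substrate followed over time; top concentration of the series differs between compounds; % is set by controls: 0 for no effect and ±100 for the full control effect; nearly all actives have a fitted effect of over 35% in size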
# In short: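 Kinetic fluorescence assay: 1nM USP1/UAF1, 15 min compound preincubation, then 150nM Ub-Rho; 480/540 nm.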
# [11] = biological target: Lysosomal acid glucosylceramidase (Homo sapiens) (UniProt P04062); experiment: Glucocerebrosidase-p2 (AID 348; in the data active = potency below about 10 µM; note: potency is the fitted concentration of half-maximal effect); conditions: purified GBA, blue fluorogenic substrate, 40 min
# In short: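 Normal human glucocerebrosidase (0.2 nM) with blue fluorogenic substrate (80 uM final) in citrate/phosphate pH 5.9 with 10mM sodium taurocholate, 0.01% tween-20; 40 min RT, NaOH/glycine stop; fluorescence Ex 365/Em 440; AC50 from a titration from 0.6 nM upwards.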
# [12] = biological target: Cytochrome P450 1A2 (Homo sapiens) (UniProt P05177); experiment: p450-cyp1a2 (AID 410; calls by dose curve; note: potency is the fitted concentration of half-maximal effect)
# In short: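 Read-out is luminescence from luciferin produced by CYP1A2 demethylation of Luciferin-ME (100uM, at Km). Detection reagent stopped the 60 min NADPH-dependent reaction; signals were normalized to 57 uM furafylline.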
# [13] = biological target: 3',5'-cyclic-AMP phosphodiesterase 4B (Homo sapiens) (UniProt Q07343); experiment: qHTS Assay for Inhibitors of PDE-IV (AID 607; active = well fitted activation curve with a large enough effect in the main read-out, with a control signal flat, not every such curve was filed as active; note: % of control where 0% means no effect)
# In short: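 ACTOne HEK293 cells carry a modified cAMP-gated CNG channel and express endogenous PDE4; plated 1000 cells/well, compounds up to 22.9 uM final. Membrane-potential dye fluorescence (ex 535/em 590) was read; parental cells received 10 uM forskolin + 100 uM RO 20-1724.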
# [14] = biological target: Cytochrome P450 3A4 (Homo sapiens) (UniProt P08684); experiment: qHTS Assay for Activators of Cytochrome P450 3A4 (AID 885); note: nearly all actives have a fitted effect of over 65% in size
# In short: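 CYP3A4 activity: Luciferin-PPXE O-dealkylation, 25uM substrate, 200mM KPO4, RT throughout. Read-out is luciferase luminescence; higher values reflect activation.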
# [15] = biological target: Cytochrome P450 3A4 (Homo sapiens) (UniProt P08684); experiment: qHTS Assay for Inhibitors and Substrates of Cytochrome P450 3A4 (AID 884); note: potency is the fitted concentration of half-maximal effect; nearly all actives have a fitted effect of over 50% in size
# In short: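 Luminescent readout of luciferin produced by CYP3A4 (20 nM) dealkylation of Luciferin-PPXE, 25 uM (its KM). NADPH-driven reaction ran 60 min at RT after 10 min compound preincubation; data scaled to 57 uM ketoconazole as 100% inhibition.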
# [16] = biological target: Cytochrome P450 2C19 (Homo sapiens) (UniProt P33261); experiment: qHTS Assay for Inhibitors and Substrates of Cytochrome P450 2C19 (AID 899); note: potency is the fitted concentration of half-maximal effect; nearly all actives have a fitted effect of over 60% in size
# In short: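 Human CYP2C19 (5nM) with Luciferin-H EGE at 10uM (its KM) in 50mM KPO4 was preincubated with compound for 10 min at 37C. NADPH regeneration started a 60 min 37C reaction. Luciferin was read by luminescence, normalized to 57uM ketoconazole.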
# [17] = biological target: Cytochrome P450 2D6 (Homo sapiens) (UniProt P10635); experiment: qHTS Assay for Inhibitors and Substrates of Cytochrome P450 2D6 (AID 891); note: potency is the fitted concentration of half-maximal effect; nearly all actives have a fitted effect of over 60% in size
# In short: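 Luminescent read-out of luciferin formed by 5 nM human CYP2D6 demethylating 30 uM Luciferin-ME EGE (Km level) over 60 min at room temperature after NADPH regeneration addition. Data normalized to full inhibition by 1.43 uM quinidine.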
# [18] = biological target: Cytochrome P450 2C9 (Homo sapiens) (UniProt P11712); experiment: qHTS Assay for Inhibitors and Substrates of Cytochrome P450 2C9 (AID 883); note: % is set by controls: 0 for no effect and ±100 for the full control effect; nearly all actives have a fitted effect of over 60% in size
# In short: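 Human CYP2C9 (10nM) hydroxylated Luciferin-H (100uM, at its KM) to luciferin in 25mM KPO4. Compound was preincubated 10 min at 37C, then NADPH regeneration started a 60 min reaction at 37C. Luminescence was read after detection reagent, normalized to 57uM sulphaphenazole.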
# [19] = qHTS Assay for Identification of Small Molecule Agonists for Hypoxia Response Element Signaling Pathway (AID 914; active = well fitted activation curve with a large enough effect in the signal ratio, with a control signal flat, not every such curve was filed as active; the % refers to the signal ratio; note: % of control where 0% means no effect); conditions: ME-180 (cervical carcinoma) HRE-bla reporter, beta-lactamase ratio, CoCl2, 17 h; activation: stronger effect = higher value
# In short: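 AC50 values come from titration-series %Activity, taken as the 460/530nm ratio of CCF4 fluorescence (excitation 405nm). CellSensor HRE-bla ME-180 cells were treated 17 hours at 37 C with compound plus an EC50 level of CoCl2.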
# Ubiquitin carboxyl-terminal hydrolase 1 (Homo sapiens), sequence (O94782 whole entry, looked up): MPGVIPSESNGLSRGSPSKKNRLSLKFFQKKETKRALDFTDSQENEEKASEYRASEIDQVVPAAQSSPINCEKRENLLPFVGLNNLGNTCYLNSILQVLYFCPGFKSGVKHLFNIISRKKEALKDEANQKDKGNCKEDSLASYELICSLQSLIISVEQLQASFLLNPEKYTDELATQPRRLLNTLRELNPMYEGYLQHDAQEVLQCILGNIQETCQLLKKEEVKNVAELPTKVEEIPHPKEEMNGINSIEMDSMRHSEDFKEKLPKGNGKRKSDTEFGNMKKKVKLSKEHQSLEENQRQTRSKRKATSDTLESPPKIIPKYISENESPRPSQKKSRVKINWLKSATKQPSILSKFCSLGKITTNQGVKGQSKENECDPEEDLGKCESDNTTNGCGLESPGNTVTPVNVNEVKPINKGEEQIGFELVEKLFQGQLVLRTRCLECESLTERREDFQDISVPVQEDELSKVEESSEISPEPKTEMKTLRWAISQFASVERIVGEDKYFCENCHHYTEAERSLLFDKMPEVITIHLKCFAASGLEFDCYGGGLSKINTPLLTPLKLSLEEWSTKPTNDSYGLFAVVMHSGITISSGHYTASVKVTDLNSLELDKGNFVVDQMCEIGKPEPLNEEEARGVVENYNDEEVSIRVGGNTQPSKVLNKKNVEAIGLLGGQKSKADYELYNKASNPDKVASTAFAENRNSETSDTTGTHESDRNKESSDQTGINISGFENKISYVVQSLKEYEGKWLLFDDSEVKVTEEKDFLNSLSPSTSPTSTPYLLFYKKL
# Cytochrome P450 2C19 (Homo sapiens), sequence (P33261 whole entry, looked up): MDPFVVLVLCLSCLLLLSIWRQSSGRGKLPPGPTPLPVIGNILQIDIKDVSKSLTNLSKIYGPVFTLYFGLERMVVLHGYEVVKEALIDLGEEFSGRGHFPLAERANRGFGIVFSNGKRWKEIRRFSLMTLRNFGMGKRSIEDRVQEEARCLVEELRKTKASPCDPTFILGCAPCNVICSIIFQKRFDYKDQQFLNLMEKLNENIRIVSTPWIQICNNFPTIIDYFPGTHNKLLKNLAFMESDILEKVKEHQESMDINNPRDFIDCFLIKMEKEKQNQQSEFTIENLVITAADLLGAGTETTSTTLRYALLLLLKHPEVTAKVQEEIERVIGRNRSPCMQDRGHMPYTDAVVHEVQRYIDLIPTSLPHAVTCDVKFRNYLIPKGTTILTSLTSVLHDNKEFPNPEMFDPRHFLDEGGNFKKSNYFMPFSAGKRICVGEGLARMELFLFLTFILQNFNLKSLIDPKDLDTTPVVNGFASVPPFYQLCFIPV
# Dual specificity protein kinase CLK4 (Homo sapiens), sequence (Q9HAZ1 whole entry, looked up): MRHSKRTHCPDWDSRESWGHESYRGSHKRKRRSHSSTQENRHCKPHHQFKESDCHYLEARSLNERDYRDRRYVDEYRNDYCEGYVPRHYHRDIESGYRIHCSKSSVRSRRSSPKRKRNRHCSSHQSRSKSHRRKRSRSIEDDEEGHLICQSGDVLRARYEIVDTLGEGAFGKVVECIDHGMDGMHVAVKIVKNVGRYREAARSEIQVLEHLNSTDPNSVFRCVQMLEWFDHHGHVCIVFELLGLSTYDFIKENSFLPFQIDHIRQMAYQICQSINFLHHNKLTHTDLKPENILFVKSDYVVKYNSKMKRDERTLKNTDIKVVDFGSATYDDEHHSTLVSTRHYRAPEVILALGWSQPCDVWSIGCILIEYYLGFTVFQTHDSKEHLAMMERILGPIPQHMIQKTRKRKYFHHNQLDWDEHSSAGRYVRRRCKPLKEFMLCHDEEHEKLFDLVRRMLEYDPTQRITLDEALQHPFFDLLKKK
# 3',5'-cyclic-AMP phosphodiesterase 4B (Homo sapiens), sequence (Q07343 whole entry, looked up): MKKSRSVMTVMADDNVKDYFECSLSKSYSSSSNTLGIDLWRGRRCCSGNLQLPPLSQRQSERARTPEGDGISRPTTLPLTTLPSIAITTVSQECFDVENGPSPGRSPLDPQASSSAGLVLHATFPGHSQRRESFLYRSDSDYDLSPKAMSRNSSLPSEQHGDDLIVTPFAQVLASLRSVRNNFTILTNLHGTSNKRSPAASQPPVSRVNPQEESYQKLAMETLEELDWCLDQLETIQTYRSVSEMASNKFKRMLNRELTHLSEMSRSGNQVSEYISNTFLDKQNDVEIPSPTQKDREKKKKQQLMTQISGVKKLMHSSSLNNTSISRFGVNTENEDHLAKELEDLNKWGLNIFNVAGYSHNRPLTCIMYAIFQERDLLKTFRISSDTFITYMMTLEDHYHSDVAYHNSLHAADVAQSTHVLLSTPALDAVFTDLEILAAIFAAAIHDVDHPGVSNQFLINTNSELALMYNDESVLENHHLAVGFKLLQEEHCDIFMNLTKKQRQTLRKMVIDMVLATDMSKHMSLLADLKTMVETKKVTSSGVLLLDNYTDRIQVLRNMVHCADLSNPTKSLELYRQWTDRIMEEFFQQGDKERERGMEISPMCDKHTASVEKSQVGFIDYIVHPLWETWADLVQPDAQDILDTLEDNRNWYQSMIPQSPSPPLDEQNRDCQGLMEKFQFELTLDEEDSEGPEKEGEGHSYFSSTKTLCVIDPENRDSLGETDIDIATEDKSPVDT
# Glucocorticoid receptor (Homo sapiens), sequence (P04150 whole entry, looked up, the tested form may be a part): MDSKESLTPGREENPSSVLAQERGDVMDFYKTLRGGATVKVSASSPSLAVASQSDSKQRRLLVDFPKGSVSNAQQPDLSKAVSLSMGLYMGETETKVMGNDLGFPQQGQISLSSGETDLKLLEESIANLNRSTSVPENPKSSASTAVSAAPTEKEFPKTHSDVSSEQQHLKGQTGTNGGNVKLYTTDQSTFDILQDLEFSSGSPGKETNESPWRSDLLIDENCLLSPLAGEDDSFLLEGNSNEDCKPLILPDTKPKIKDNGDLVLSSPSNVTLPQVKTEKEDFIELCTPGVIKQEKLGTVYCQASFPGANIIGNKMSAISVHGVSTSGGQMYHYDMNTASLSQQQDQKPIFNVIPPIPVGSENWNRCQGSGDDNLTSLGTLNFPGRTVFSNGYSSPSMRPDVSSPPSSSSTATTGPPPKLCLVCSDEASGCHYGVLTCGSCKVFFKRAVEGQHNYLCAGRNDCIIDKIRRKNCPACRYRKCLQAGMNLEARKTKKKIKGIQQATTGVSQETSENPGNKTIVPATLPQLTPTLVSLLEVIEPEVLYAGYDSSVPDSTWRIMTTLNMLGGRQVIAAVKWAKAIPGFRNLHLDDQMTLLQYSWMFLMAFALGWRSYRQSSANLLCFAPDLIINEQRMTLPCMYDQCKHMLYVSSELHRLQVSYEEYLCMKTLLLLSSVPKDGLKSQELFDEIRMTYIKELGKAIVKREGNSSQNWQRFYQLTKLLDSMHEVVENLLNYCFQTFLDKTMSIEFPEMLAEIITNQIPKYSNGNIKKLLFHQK
# Cytochrome P450 1A2 (Homo sapiens), sequence (P05177 whole entry, looked up): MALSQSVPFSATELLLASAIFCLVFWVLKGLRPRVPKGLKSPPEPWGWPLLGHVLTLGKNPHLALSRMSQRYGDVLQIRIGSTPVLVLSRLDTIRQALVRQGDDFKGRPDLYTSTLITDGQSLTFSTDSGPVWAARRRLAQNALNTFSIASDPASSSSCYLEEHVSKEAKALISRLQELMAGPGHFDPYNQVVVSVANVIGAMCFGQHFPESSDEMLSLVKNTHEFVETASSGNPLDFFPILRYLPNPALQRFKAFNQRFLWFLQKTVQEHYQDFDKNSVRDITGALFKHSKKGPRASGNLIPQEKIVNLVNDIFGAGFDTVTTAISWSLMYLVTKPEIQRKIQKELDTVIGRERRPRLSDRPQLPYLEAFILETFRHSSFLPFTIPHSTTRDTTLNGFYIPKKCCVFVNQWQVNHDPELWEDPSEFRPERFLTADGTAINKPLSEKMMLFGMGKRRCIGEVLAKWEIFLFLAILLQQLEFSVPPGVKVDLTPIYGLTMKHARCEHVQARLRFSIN
# Cytochrome P450 3A4 (Homo sapiens), sequence (P08684 whole entry, looked up): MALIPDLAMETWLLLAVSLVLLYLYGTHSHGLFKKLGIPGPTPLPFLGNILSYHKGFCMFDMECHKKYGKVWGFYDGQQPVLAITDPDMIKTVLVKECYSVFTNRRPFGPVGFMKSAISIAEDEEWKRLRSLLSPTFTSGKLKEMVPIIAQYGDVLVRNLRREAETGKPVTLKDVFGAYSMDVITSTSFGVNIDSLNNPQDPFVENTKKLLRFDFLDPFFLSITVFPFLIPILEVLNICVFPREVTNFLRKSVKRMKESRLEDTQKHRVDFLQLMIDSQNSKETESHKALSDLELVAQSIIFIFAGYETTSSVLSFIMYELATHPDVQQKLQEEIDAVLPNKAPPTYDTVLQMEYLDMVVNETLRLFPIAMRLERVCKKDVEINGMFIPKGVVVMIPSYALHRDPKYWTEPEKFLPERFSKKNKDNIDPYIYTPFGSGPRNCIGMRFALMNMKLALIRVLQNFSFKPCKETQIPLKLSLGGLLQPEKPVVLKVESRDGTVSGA
# Lysosomal acid glucosylceramidase (Homo sapiens), sequence (P04062 whole entry, looked up): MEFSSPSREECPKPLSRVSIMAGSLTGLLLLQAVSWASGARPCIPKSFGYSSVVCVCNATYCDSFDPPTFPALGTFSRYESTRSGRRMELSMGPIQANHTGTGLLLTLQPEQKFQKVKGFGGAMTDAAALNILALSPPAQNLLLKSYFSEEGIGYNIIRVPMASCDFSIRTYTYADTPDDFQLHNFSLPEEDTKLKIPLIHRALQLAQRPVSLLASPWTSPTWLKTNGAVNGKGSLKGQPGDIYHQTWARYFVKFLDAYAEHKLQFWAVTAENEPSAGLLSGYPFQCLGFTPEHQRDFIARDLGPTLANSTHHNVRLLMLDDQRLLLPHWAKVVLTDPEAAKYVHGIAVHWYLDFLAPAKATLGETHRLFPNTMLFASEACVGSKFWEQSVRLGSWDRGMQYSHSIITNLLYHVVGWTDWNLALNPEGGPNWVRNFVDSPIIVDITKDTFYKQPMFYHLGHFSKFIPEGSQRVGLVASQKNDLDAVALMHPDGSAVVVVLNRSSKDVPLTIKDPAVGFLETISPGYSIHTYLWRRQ
Structure (SMILES),"activity change, negative = inhibition [1] [%]","activity change, negative = inhibition [2]",outcome [3],Potency [4] [µM],Potency [5] [µM],Potency [6],Potency [7],Potency [8],Potency [9],Potency [10],Potency [11] [µM],Potency [12],Potency [13],outcome [14],Potency [15],Potency [16],Potency [17],Potency [18],activation [19] [%]
CN1CCN(c2ncc3nc(-c4cccc(C#N)c4)c(=O)n(CCc4ccccc4)c3n2)CC1,11.8,-0.0285%,inactive,> 9.22,> 46,inactive,inactive,inactive,inactive,inactive,–,–,–,–,–,–,–,–,–
CCNc1ncc2ncc(=O)n(Cc3ccc(F)cc3)c2n1,-23.6,3%,–,> 9.22,> 46,inactive,7.94 µM (active),6.31 µM (active),–,inactive,> 11.4,1 µM (active),inactive,inactive,–,–,–,–,–
CN(C)C(=O)c1ccc(-c2nc(Nc3ccccc3)c3ccccc3n2)cc1,-10.3,2.53%,inactive,–,> 46,inactive,15.8 µM (active),28.2 µM (active),–,inactive,> 11.4,0.398 µM (active),–,inactive,–,–,–,–,–
COc1ccccc1-c1ccc2ncnc(N3CCOCC3)c2c1,–,18.9%,inactive,> 46,> 46,inactive,11.2 µM (active),12.6 µM (active),11.2 µM (active),inactive,–,0.631 µM (active),–,inactive,6.31 µM (active),1.26 µM (active),–,–,–
Cn1cc(-c2nc3cnc(N4CCNCC4)nc3n(CCc3ccccc3)c2=O)c2ccccc21,–,91.4% [activator] (active),–,> 9.22,–,–,inactive,inactive,inactive,–,> 11.4,15.8 µM (active),inactive,inactive,–,2 µM (active),–,–,–
COc1cccc(-c2cncnc2NCCc2c[nH]c3ccc(OC)cc23)c1,–,–,–,> 46,> 46,–,20 µM (active),22.4 µM (active),inactive,inactive,–,2 µM (active),–,inactive,0.501 µM (active),0.316 µM (active),2.51 µM (active),–,–
N#CCCn1c(=O)c(-c2ccc(Cl)cc2)nc2cnc(N3CCOCC3)nc21,0.155,5.23%,inactive,> 9.22,> 46,inactive,inactive,inactive,–,inactive,> 11.4,15.8 µM (active),inactive,–,–,–,–,inactive,22.6
